Measured values reported in publication PMC4336329 (PLoS ONE, 2015).
The campaign covered roughly 310,000 compounds. About 14,000 (4.5%) showed an effect of 50% or more. Effects have a minus sign here. What follows is part of a selection rich in strong results, with near analogues and random picks from the rest.

These molecules were tested against human ether-à-go-go-related gene (hERG) potassium channel (human, UniProt Q12809) (assay: primary screen, population patch clamp on CHO cells stably expressing hERG; higher = less effect of the substance).
Chain of human ether-à-go-go-related gene (hERG) potassium channel (Q12809 whole entry, looked up): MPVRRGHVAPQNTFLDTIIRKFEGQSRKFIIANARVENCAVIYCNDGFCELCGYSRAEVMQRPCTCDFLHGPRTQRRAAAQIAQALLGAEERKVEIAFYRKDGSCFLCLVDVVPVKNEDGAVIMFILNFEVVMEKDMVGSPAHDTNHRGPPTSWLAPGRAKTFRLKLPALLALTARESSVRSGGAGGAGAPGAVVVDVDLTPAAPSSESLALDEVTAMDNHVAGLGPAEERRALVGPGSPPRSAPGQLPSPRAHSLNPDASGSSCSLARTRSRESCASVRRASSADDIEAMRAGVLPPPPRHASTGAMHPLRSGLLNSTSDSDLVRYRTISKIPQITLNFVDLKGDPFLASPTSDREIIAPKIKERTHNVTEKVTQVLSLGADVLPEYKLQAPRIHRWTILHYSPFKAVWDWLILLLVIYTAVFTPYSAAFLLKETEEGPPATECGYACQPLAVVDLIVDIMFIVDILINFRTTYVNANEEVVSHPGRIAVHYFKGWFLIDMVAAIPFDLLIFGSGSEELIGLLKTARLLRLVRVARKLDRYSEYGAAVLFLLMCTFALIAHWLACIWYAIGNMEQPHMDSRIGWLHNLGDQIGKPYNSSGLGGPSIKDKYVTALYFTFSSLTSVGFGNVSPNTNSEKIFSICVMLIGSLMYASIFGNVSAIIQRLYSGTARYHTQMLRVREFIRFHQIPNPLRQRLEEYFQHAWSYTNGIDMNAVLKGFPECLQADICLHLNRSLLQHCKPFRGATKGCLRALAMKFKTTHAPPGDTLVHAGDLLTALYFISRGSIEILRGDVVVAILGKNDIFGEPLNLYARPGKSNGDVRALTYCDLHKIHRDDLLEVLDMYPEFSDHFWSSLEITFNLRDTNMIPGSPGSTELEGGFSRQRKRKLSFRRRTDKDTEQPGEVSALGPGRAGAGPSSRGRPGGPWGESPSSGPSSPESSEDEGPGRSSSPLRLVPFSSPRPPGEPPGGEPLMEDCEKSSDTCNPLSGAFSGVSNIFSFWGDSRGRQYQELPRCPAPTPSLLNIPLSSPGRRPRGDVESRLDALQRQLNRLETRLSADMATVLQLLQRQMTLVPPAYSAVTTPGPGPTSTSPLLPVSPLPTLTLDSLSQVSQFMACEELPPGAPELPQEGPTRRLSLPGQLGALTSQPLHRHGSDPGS
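Also: peak tail current of the secondary pulse compared with the same well before compound.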

Compound | hERG current change (%, negative = inhibition) at 10uM [%]
CCN(CC(=O)NCc1cccs1)C(=O)CCCOc1ccccc1 | -35.2
CCN(CC(=O)Nc1ccc(OC)cc1)C(=O)c1cc(-c2cccs2)nn1-c1ccccc1 | -15.4
COc1ccccc1N1CCN(C(=O)CCCn2c(=O)[nH]c3ccsc3c2=O)CC1 | 4.33
COCCCn1c(C(=O)N2CC(C)OC(C)C2)cc2c(=O)n3cccc(C)c3nc21 (stereo not shown) | 0.735
COC(=O)c1ccc(/C=N/Nc2nc3ccccc3[nH]2)cc1 | 11.4
CCc1cc(=O)oc2cc(C)cc(OC(C)C(=O)NCc3ccncc3)c12 (stereo not shown) | -56.8
O=C(Cc1ccccn1)c1ccc(O)cc1O | 21.5
COc1ccc(O)c(-c2cc(-c3ccccc3[N+](=O)[O-])[nH]n2)c1 | -11.7
O=C(/C=C/c1cccc([N+](=O)[O-])c1)NCc1cccnc1 | -14
O=C(Nc1cccc(-c2csc(Nc3ccccc3)n2)c1)c1ccccc1 | 2.4
NS(=O)(=O)c1ccc(CCNC(=O)C2CCN(S(=O)(=O)c3cnc[nH]3)CC2)cc1 | -2.97
O=C(Cn1c(=O)c2cccn2c2cccnc21)NCCCN1CCN(c2ccc(F)cc2)CC1 | -76.4
CCOc1cccc(CN2CCCC(N3CCc4cc(OC)c(OC)cc4C3)C2)c1O (stereo not shown) | -39.3
O=C(Nc1ccccc1)C1=C[C@H](c2coc3ccccc3c2=O)C[C@H](OCCCCO)O1 | -70.3
COc1cc(/C=N/NC(=O)c2ccccn2)ccc1OC(=O)c1ccc(Br)cc1 | 1.06
COc1cc(CNc2nc(C)c([N+](=O)[O-])c(C)c2C#N)cc(OC)c1 | 10.8
O=C(ONC1=NCCCCC1)c1cccc([N+](=O)[O-])c1 | 0.994
O=C(CN1CCN(Cc2ccccc2)CC1)N/N=C/c1ccccc1F | -29.3
COc1ccccc1NC(=O)CSc1nnc(-c2ccccn2)n1Cc1ccco1 | -9.97
Cc1ccc(CN2CC(C(=O)N(C)CC(=O)Nc3cccc(F)c3)CC2=O)cc1 (stereo not shown) | -7.16
CCc1nn(CC(=O)NCCCN2CCc3ccccc3C2)c(=O)c2cc3sccc3n12 | -70.2
O=C(c1cc(=O)c2ccccc2o1)N1CCN(c2ccccc2F)CC1 | -15.3

Compound | hERG current change (%, negative = inhibition) at 10uM [%]
O=C(NCc1ccc(F)cc1)C1CCCN(S(=O)(=O)c2cccc3nonc23)C1 (stereo not shown) | 19.6
N#CC(C(=O)OC1CCCCC1)c1nc2ccccc2nc1N1CCOCC1 (stereo not shown) | -36.8
Cc1ccc(CN2CC(C(=O)Nc3cccc(S(=O)(=O)N4CCCCC4)c3)CC2=O)cc1 (stereo not shown) | 6.85
Cc1cc(=O)oc2cc(OCC(=O)Nc3ccc(CN4CCOCC4)cc3)ccc12 | 3.15
Cc1nc(N2CCN(c3ccccn3)CC2)c2c(C)c(C(=O)Nc3ccc(Cl)cc3)sc2n1 | -7.01
CS(=O)(=O)N(CC(=O)N1CCN(Cc2ccccc2)CC1)c1cccc(Cl)c1 | -63.8
O=c1ccc(-c2nc3ccccc3n2Cc2ccc(Cl)cc2)c[nH]1 | -76
O=C(CSc1ccccn1)Nc1ccc(Cl)c([N+](=O)[O-])c1 | -19.6
Cc1nn(Cc2c(Cl)cccc2Cl)c(Cl)c1C(=O)O | 14.4
Cc1nnc(OCc2nc3ccccc3n2C)c2ccccc12 | -27.4
CCN(CC)CCCNC(=O)c1cn(CC)c2ccc(S(=O)(=O)N(C)C3CCCCC3)cc2c1=O | -75.7
CC(C)N(CCNC(=O)c1oc(=O)c2ccccc2c1-c1ccccc1)Cc1ccco1 | -67.9
COc1ccccc1Oc1ccc(S(=O)(=O)N2CCCC2)cc1 | -77.3
Cn1c(=O)c2c(SCC(=O)NCc3ccco3)nc(CC(C)(C)C)nc2n(C)c1=O | -57.4
CN(C)C(=O)COC(=O)c1ccccc1NC(=O)c1ccco1 | -15.7
Cl.N=C(N)SCc1ccc(O)c([N+](=O)[O-])c1 | -0.169
CCC(C)[C@H](N)c1nnc(SCC(=O)Nc2cccc(Cl)c2)o1.Cl (stereo partly shown) | -15.6
CCOC(=O)c1c(-c2ccccc2Cl)csc1NC(=O)CSc1nc(C)cc(=O)[nH]1 | 4.37
CN(C)S(=O)(=O)c1ccc(C(=O)Nc2nnc(-c3cccs3)o2)cc1 | 31.7
CC(C)N1C(=O)N(c2cccc(Cl)c2)C(C)(O)CC1(C)C (stereo not shown) | 17.5
COc1ccc(-c2nc3ccc([N+](=O)[O-])cc3[nH]2)cc1 | 13.5
OCCNc1nc(Cl)nc(NCc2ccco2)n1 | 8.89

Compound | hERG current change (%, negative = inhibition) at 10uM [%]
COc1cccc(C(=O)NCCS(=O)(=O)NCc2cccnc2)c1 | 8.66
CCC(C)C(=O)Nc1ccc([N+](=O)[O-])cc1OC (stereo not shown) | 4.15
COc1cccc(/C=N/NC(=O)CC2C(=O)NN=C2C)c1OC (stereo not shown) | 2.5
Cc1ccc(NC(=O)c2cnc(N3CCN(c4ccccn4)CC3)c3ccccc23)c(Br)c1 | 10.7
COc1ccc(C(CCN2CCN(c3ccccc3)CC2)c2c(OC)cc(OC)c3c(-c4ccccc4)cc(=O)oc23)cc1 (stereo not shown) | -9.55
CCOC(=O)C1(CCOc2ccccc2)CCN(Cc2cc(OC)ccc2OC)CC1 | -73.2
CN1/C(=C/c2cccc[n+]2CCO)Sc2ccccc21.[I-] | 12.4
NC(=O)C1(N2CCCCC2)CCN(Cc2ccc(Br)cc2)CC1 | -51
Br.CC(C)(C)C(=O)CN1C2=NCCN2c2ccccc21 | -32.1
COc1ccc(-c2cc(C(=O)NCCCN3CCOCC3)c3ccccc3n2)cc1OC | -7.5
Cc1ccc(Nc2ncnc(N)n2)cc1 | 9.24
CN(CC(=O)Nc1cccnc1)S(=O)(=O)c1ccc(Br)cc1 | -21.3
CCOC(=O)N1CCN(S(=O)(=O)c2ccc3c(c2)oc(=O)n3C)CC1 | -0.295
Cc1noc(C)c1CSCC(=O)OCC(=O)N1CC(=O)Nc2ccccc21 | -72.4
CCN1CCN(CC(=O)N2N=CCC2c2ccccc2)CC1 (stereo not shown) | 3.12
CN1/C(=C\C(=O)CSc2nnc(N)s2)C(C)(C)c2ccccc21 | 0.532
CC(=O)NC1CC2CCCC(C1)N2CC(=O)N1CCCc2ccccc21 (stereo not shown) | -7.15
Cl.O=[N+]([O-])c1cc(CN(CCO)CCO)ccc1O | -2.79
Cc1ccc(S(=O)(=O)NCc2ccc(C(=O)N3CCN(c4ccccc4)CC3)cc2)cc1 | -18.6
CCOc1ccc(NC(=O)CCC(=O)OC)cc1 | -1.95
O=C(CN1CCN(C(=O)C2CCCO2)CC1)Nc1ccc(Cl)c(Cl)c1 (stereo not shown) | -22.5
C=CCOc1ccc(CNc2ccc3[nH]c(=O)[nH]c3c2)cc1 | 1.57

Compound | hERG current change (%, negative = inhibition) at 10uM [%]
Cc1ccc(C(=O)N/C(=C\c2ccccc2)C(=O)NCCN2CCOCC2)cc1 | -62.4
O=C(O)CCC(=O)c1ccc2c(c1)OCCO2 | 1.89
Cc1ccccc1N1CCN(C2CCCN(C(=O)c3cn4c(C)cccc4n3)C2)CC1 (stereo not shown) | -58.1
COC(=O)CCCNC(=O)c1ccc(OC2CCN(CCc3ccccc3)CC2)cc1 | -47.7
COc1ccc(NC(=S)N(CCCN2CCCC2)Cc2cccn2Cc2ccc(Cl)cc2)cc1Cl | -6.98
CCN1CCCC1CN(Cc1cc2ccc(C)cc2[nH]c1=O)C(=S)Nc1cccc(OC)c1 (stereo not shown) | -70.7
C=CCN1C(=O)C2C(C(=O)NC3CCCC3)C3C=CC2(O3)C1C(=O)NC1CCCC1 (stereo not shown) | 19
COC(=O)c1oc2ccc(Br)cc2c1NC(=O)CCN1CCOCC1 | -17.7
O=[N+]([O-])c1nn(-c2ccccc2)[n+]([O-])c1N1CCN(c2ccccc2)CC1 | -0.32
N#Cc1ccc(CSc2ccc(S(=O)(=O)N3CCCC3)cn2)cc1 | -67.2
O=C(NCCc1ccc(C(F)(F)F)cc1)C1CC(=O)N(c2ccc3c(c2)OCCO3)C1 (stereo not shown) | -2.97
CN(C)c1ccc(CNC(=O)CN(C)S(=O)(=O)c2ccc3c(c2)c(=O)n(C)c(=O)n3C)cc1 | 9.67
Cc1cccc(NC(=O)CSCC(=O)Nc2cc(Cl)ccc2N2CCOCC2)c1 | -31
O=C(C1CCCN1S(=O)(=O)c1cccc2nsnc12)N1CCCCCC1 (stereo not shown) | 7.97
COc1ccc(Cl)cc1S(=O)(=O)N(C)CC(=O)NCc1ccccn1 | 17.8
Cc1sc2nc(CSc3ccccc3)nc(N3CCN(C)CC3)c2c1C | -58.5
Cc1ccc(SC(C)c2nc(-c3cccnc3)no2)cc1 (stereo not shown) | -30.5
COc1cc(NC(=S)N2CCN(C/C=C/c3ccccc3)CC2)cc(OC)c1 | -10.7
COc1ccc(Cl)cc1C(=O)NNC(=O)CSc1nnnn1C | 9.95
